Results reported in PubChem BioAssay AID1347434 (National Center for Advancing Translational Sciences (NCATS), 2020).
Screen size: about 1,200 compounds; about 30 (2%) were called active. About 23% were inconclusive and are not listed. This is one part of a sample in which actives are shown more often than they occur. Calls come from the whole dose curve; as a rule, active = well fitted inhibition curve with a large enough effect; inconclusive = small, poorly fitted or top-dose-only effect; inactive = flat fitted curve, though single readings scatter.

biological target: Single-stranded DNA cytosine deaminase (Homo sapiens) (UniProt Q9GZX7); assay: Confirmatory qHTS assay for inhibitors of Activation Induced Cytidine Deaminase (AID): AID signals; conditions: recombinant AID, FRET deamination/UDG coupled fluorescence, 4 h; series mostly up to 115 µM; activity, negative = inhibition: at the top concentration
Excerpt: Assay Provider (PI) Patricia Gearhart Ph.D. National Institute on Aging National Institute of Health (NIH), Bethesda, MD Assay Provider (PI) Rahul Kohli Ph.D. Perelman School of Medicine University of Pennsylvania, Philadelphia, PA Activation-Induced Deaminase (AID) is a cytosine deaminase which converts cytosine into uracil within stretches of ssDNA. The presence of uracil in DNA initiates a cascade of mutagenic DNA repair to introduce point mutations and DNA double strand breaks. Specific targeting of AID to the immunoglobulin heavy chain loci (Igh) promotes mutagenesis in the antibody variable region for somatic hypermutation (SHM) or switch regions leading to class switch recombination (CSR). However, AID also plays a role in accumulating unnecessary mutations across the genome. Mis-targeting of AID results in the initiation of tumor development and leads to greater drug resistance among cancer cells when continually expressed. To identify an AID inhibitor, a small molecule library will be screened in collaboration with NCATS core facility at NIH. To confirm biological function, inhibitors will be examined in an in vitro murine B-cell activation assay and subsequent secondary validation screens. Top molecules will be further screened to identify inhibitory efficacy against a wild type primary splenocytes assay. Using these approaches, we hope to identify a small molecule with great efficacy and low toxicity for use as a molecular probe to further characterize AID's intricacies, or even as a therapeutic. A FRET based analysis of cytosine deamination, was developed to identify potential inhibitors of AID catalytic activity. This screen has two signal output, Read 1 evaluates the AID inhibition response. The second readout (Read 2) evaluates UDG response and is uses as a counterscreen to exclude false positive inhibitors. Inhibition in AID and inactivity in the UDG signal is the desired outcome for this assay.
PROTOCOL TABLE SEQUENCE No. (e.g., 1, 2, 3, etc.); […] (e.g., Cells, Incubation, Reagent, etc.); VALUE; DESCRIPTION 1a; Reagent; 3 uL; [4/3x] 1 uM AID/2.67 U/mL UDG 1b; Reagent; 3 uL; 2 U/mL UDG 1c; Reagent; 3 uL; 1 uM AID 2a; Compound; 46 nL; Follow-up plates (0.64 uM - 10 mM) 2b; Control; 46 nL; ATA (16.4 nM - 10 mM) 3; Time; 10 min; incubation at room temperature 4; Reagents; 1 uL; [4x] 250 nM DJC20 / 250 nM DJC23 [Substrate] 5; Time; 4 hr; incubation at room temperature 6; Reagent; 4 uL; [2x] 250 mM NaOH 7; Time; 15 sec; centrifuge at 1000 rpm 8; Time; 30 min; incubation at room temperature 9a; Detection; fluorescence (Read 1: AID); EnVision (PerkinElmer) plate reader, 540 excitation and 590 emission filters 9b; Detection; fluorescence (Read 2: UDG); EnVision (PerkinElmer) plate reader, 560 excitation and 665 emission filters NOTES (numbers refer to sequence above) 1a; Reagents were dispensed in a medium-binding black solid-bottom Greiner plates (789176F) using a BioRptr liquid dispenser. Dispense 3 uL of [4/3x] 1 uM AID (provided by Kohli lab) and [4/3x] 2 U/mL UDG (NEB M0280L) into columns 1, 2, 5 to 48. 1b; Dispense 3 uL of [4/3x] 2 U/mL UDG into column 3. 1c; Dispense 3 uL of [4/3x] 1 uM AID into column 4. 2a; Compound ([…] [uM]: 0.64; 3.2; 16; 80; 400; 2,000; 10,000; 20,000) double pin-transferred (Dip Factor = 2) using the Kalypsys (Wako USA) pintool equipped with a 1536 pinhead for a final concentration range of 7.32 nM - 114 uM. 2b; 10 mM Aurintricarboxylic Acid (Sigma A1895) (ATA, 8-point, n = 2, 1:2.5 dilution in column 2) double pin-transferred (Dip Factor = 2) using the Kalypsys (Wako USA) pintool equipped with a 1536 pinhead for a [final] range of 186 nM - 114 uM. 3; Room temperature incubation. 4; Dispense 1 uL of substrate mixture from the Kohli lab [4x] […] DJC20 and [4x] 250 nM DJC23 into columns 1 to 48 . 5; Room temperature incubation. 6; Dispense 4 uL of […] [2x] 250 mM NaOH into columns 1 to 48. 7; Centrifugation step to remove bubbles. […]
% is set by controls: 0 for no effect and ±100 for the full control effect; potency is the fitted concentration of half-maximal effect.

Chain of Single-stranded DNA cytosine deaminase (Homo sapiens) (Q9GZX7 whole entry, looked up): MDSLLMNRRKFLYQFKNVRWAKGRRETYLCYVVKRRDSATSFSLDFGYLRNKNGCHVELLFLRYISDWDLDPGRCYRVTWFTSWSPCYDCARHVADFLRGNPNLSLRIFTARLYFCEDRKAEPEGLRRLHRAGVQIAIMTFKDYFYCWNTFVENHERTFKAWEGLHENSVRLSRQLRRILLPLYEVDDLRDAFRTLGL

activity, negative = inhibition, inactive:
N#C/C(=C\c1ccc(-c2ccc(Cl)c(C(=O)O)c2)o1)c1nc2ccccc2[nH]1 -24.3%, Cc1nc2c(-c3ccccc3)c(C)nn2c(C)c1CCC(=O)N1CCN(c2ccccc2)CC1 -7.22%, CCn1c(SCc2ccc(F)cc2Cl)nc(=O)c2c(C(=O)OC)cc(C3CC3)nc21 -28.3%, Cc1ccc(CN(Cc2ccco2)C(=O)c2ccccc2Br)o1 -10.6%, Clc1ccc(-c2noc3ncnc(NCCCN4CCN(c5ccccc5)CC4)c23)cc1 0.554%, N#C/C(=C\c1ccc(-c2ccccc2C(=O)O)o1)c1nc2ccccc2[nH]1 33.8%, O=c1cc2nc(-c3cccs3)nc(SCCOc3ccc(Cl)cc3)n2[nH]1 -10.7%, CCc1ccc(CN(Cc2ccco2)C(=O)c2ccc(C)cc2)cc1 1.83%, Cc1ccc(C)c(C(=O)N2CCC(c3nc4c(nnn4Cc4ccccc4)c(=O)[nH]3)CC2)c1 -19.8%, COc1ccc(NC(=O)CSc2nc3nc(C)c(Cc4ccccc4)c(C)n3n2)cc1OC -21.6%, Cc1ccc(C)c(CN2C(=O)c3ccccc3S(=O)c3ccc(C(=O)N4CCC(C)CC4)cc32)c1 (stereo not given) -10.6%, COc1ccc(N2CCN(C(=O)c3sc4nc5n(c(=O)c4c3C)CCC5)CC2)cc1 -13.6%, Cc1cccc(CCNc2ncnc3onc(-c4ccc(Cl)cc4)c23)c1 2.28%, Cc1ccc(C)c(N2CCN(CCCNC(=O)c3cnn(-c4ccc(F)cc4)c3C3CCN(C(=O)OC(C)(C)C)CC3)CC2)c1 -1.81%, C=CCc1ccccc1OCCSc1nc(-c2ccc(C(C)(C)C)cc2)nc2cc(=O)[nH]n12 -11.2%, Cc1ccc(Cl)cc1N1CCN(C(=O)c2ccc(C)c(-n3c(C)nc4cccnc43)c2)CC1 -6.99%, CCN1C(=O)c2ccccc2S(=O)c2ccc(C(=O)N3CCN(c4cccc(C)c4)C(C)C3)cc21 (stereo not given) -22.1%, COc1ccc(CCN2CCC(CNC(=O)c3cnn(-c4ccccc4)c3C3CCN(C(=O)OC(C)(C)C)CC3)CC2)cc1 -15%, CCC(Sc1nc2c(sc3ccccc32)c(=O)n1CCc1ccc(OC)c(OC)c1)C(=O)N(CC)CC (stereo not given) -18.2%, CCc1ccc(OCC(=O)N(Cc2ccc(Cl)cc2)C2CCS(=O)(=O)C2)cc1 (stereo not given) -5.69%, Cc1ccc(Cc2c(C)nc3nc(SCC(=O)NC(C)c4ccccc4)nn3c2C)cc1 (stereo not given) -6.04%, CCOc1ccc(-c2nn(-c3ccccc3)cc2C2NC(=O)NC(C)=C2C(=O)OC(C)C)cc1C (stereo not given) -12.4%, COc1ccc(CC(=O)Nc2sc3c(c2C(=O)Nc2cccc(Cl)c2)CCCCC3)cc1 2.52%, Cc1ccc(C)c(Cn2c(=O)n(CC3CCC(C(=O)N4CCOCC4)CC3)c(=O)c3sccc32)c1 (stereo not given) -4.69%, COc1ccccc1CNC(=O)c1cnn2c(C)c(Cc3ccc(F)cc3)c(C)nc12 -10.8%, Cc1ccc(C)c(N2CCN(C(=O)c3ccc4c(c3)N(Cc3ccc(F)cc3)C(=O)c3ccccc3S4=O)CC2)c1 (stereo not given) -0.614%, O=C(NCCc1ccccc1)c1nc(-c2ccc(Cl)cc2)n2c1CCCCC2 -11.3%, CC(C)(C)c1ccc(C(=O)N2CCCC(c3nc4c(nnn4Cc4cccc(F)c4)c(=O)[nH]3)C2)cc1 (stereo not given) -4.66%, Cc1ccc(Cl)cc1NC(=O)C(C)n1nc(-c2ccccc2)ccc1=O (stereo not given) -16.4%, CCCN(CCC)C(=O)Cn1c(=O)n(Cc2ccc(C(=O)NCCc3ccc(OC)c(OC)c3)cc2)c(=O)c2ccccc21 -3.63%, CCc1ccc(CNC(=O)C(CC)n2nc(C)c3c(C)n(-c4ccccc4)nc3c2=O)cc1 (stereo not given) -18.2%, CCc1nn(CCCC(=O)N2CCN(c3cc(Cl)ccc3C)CC2)c(=O)c2cc3occc3n12 -25%, Cc1ccc(C2=NN(CC(=O)NCCCN(CC(C)C)CC(C)C)C(=O)CC2)cc1 -12.2%, COc1ccc(C2C=C(c3ccccc3)Nc3nc(NS(=O)(=O)c4ccccc4)nn32)cc1 (stereo not given) -23.7%, CCOc1ccc(-c2noc(CSc3nnc(Cc4ccccc4)n3-c3ccc(F)cc3)n2)cc1 -19.5%, Cc1ccc(C)c(N(C)C(=O)C2CCN(c3ncnc4c3nc3n4CCCCC3)CC2)c1 -0.379%, COc1cccc(Nc2cc(-c3ccccc3)nc(C)n2)c1 -3.46%, O=C(NCCc1ccc(Cl)cc1)c1ccc2c(c1)N(Cc1ccc(Cl)cc1)C(=O)CS2 -4.7%, CCn1cc2nc(SCC(=O)Nc3ccccc3C(F)(F)F)n(Cc3ccc(C)cc3)c(=O)c2n1 -22.9%, CCCCOc1ccc(C(=O)NCC(c2ccc(Cl)cc2)N2CCOCC2)cc1 (stereo not given) -2.89%, CN(C)CCNc1ncnc2c1cnn2-c1cccc(Cl)c1 -20.9%

Potency, active:
CCCCCCCCc1ccc(-c2ccc(C(=O)O)cc2)cc1 35.5 µM, CC(=O)[C@]1(O)Cc2c(O)c3c(c(O)c2[C@@H](O[C@H]2C[C@H](N)[C@H](O)[C@H](C)O2)C1)C(=O)c1ccccc1C3=O 5.62 µM, Cc1cc(OCCCSc2nc(-c3ccc(C(C)(C)C)cc3)nc3cc(=O)[nH]n23)ccc1Cl 31.6 µM, CCOC(=O)c1ccc(-n2c(N)c(C(=O)OC)c3nc4ccccc4nc32)cc1 25.1 µM
